# Test results published in PubChem BioAssay (EPA / NIEHS).
# Records with an inconclusive call do not appear. Activity calls are given as the source filed them. How the source made its calls, unless noted: active means hit-call score of the fitted dose curve at least 0.9, where 1 is the maximum; inactive means score below 0.9.
# What was measured:
# [1] = target: human CYP1A2, CYP1A2 (gene 1544) (UniProt P05177); experiment: NVS_ADME_hCYP1A2: NovaScreen (NVS) CYP450-related Enzyme Activity (ADME) Assay for human CYP1A2 (AID 2283102; active means hit-call score of the fitted dose curve at least 0.9, where 1 is the maximum;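 on AC50: potency for inhibition since loss of fluorescence marks reduced CYP1A2 activity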)
# Chain of human CYP1A2, CYP1A2 (gene 1544) (P05177 whole entry, looked up): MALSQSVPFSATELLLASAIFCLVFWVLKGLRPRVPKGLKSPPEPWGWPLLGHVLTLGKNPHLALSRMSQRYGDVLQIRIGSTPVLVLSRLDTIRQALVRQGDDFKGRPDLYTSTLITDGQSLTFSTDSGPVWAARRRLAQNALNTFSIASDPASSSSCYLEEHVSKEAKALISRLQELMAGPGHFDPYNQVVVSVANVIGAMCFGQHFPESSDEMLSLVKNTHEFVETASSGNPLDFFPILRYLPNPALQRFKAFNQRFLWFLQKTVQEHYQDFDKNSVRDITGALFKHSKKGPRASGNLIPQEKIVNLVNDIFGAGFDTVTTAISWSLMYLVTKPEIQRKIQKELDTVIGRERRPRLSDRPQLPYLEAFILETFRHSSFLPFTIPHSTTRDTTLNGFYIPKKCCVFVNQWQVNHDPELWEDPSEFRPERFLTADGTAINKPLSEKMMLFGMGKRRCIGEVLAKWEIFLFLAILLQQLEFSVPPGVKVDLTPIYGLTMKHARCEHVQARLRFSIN
# How it was run: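 Cell-free recombinant human CYP1A2 expressed in insect cells, with fluorogenic substrate; fluorescence intensity read 0.5 h after dosing. Loss of signal relative to acetonitrile baseline scored. Primary screen in duplicate at 10 uM; actives retested in concentration series.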
# [2] = BSK_SAg_Proliferation: Cell Proliferation Assessment in the BioMAP Diversity Plus: SAg Assay (AID 2283095); settings: primary human HUVEC with PBMC;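 further: relative cell number as total protein by SRB absorbance in sub-confluent culture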
# How it was run: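 Relative cell number in the endothelial cell/PBMC co-culture was quantified at 96 h by SRB staining (0.1% SRB, 10% TCA fixation, read at 560 nm). Curves were fitted in both directions relative to DMSO baseline.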
# [3] = BSK_SAg_SRB: Viability Assessment in the BioMAP Diversity Plus: SAg Assay (AID 2283096); settings: primary human HUVEC with PBMC;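 further: cells read one day after compound addition; hits may be either gain or loss of signal compared with DMSO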
# How it was run: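 This overt-cytotoxicity endpoint quantifies protein in human endothelial/PBMC co-cultures at 24 h using SRB absorbance (560 nm) after trichloroacetic acid fixation. Values reflect signal change from the DMSO negative control, fitted bidirectionally.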
# [4] = target: human CYP19A1, CYP19A1 (gene 1588) (UniProt P11511); experiment: NVS_ADME_hCYP19A1: NovaScreen (NVS) CYP450-related Enzyme Activity (ADME) Assay for human CYP19A1 (AID 2283098; active means hit-call score of the fitted dose curve at least 0.9, where 1 is the maximum;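 on AC50: potency for inhibitors seen as loss of fluorescent enzyme signal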)
# Chain of human CYP19A1, CYP19A1 (gene 1588) (P11511 whole entry, looked up): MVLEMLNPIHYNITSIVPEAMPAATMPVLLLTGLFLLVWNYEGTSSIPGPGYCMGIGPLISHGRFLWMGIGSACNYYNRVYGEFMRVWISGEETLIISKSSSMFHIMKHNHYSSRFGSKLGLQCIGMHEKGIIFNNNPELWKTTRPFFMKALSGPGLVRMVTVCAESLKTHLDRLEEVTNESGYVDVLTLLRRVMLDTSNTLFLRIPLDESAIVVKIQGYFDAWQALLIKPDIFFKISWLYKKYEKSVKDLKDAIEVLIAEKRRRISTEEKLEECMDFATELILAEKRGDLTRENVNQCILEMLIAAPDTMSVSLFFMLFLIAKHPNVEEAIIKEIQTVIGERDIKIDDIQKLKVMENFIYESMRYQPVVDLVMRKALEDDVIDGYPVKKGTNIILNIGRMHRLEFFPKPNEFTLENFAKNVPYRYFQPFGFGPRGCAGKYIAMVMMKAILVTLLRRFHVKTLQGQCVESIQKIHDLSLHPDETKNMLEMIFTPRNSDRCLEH
# How it was run: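 Compounds were first screened at 10 uM in duplicate against purified enzyme, with a fluorogenic substrate and fluorescence intensity detection after 0.5 h. Inhibition appears as reduced signal against acetonitrile control.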
# [5] = target: human CYP2D6, CYP2D6 (gene 1565) (UniProt P10635); experiment: NVS_ADME_hCYP2D6: NovaScreen (NVS) CYP450-related Enzyme Activity (ADME) Assay for human CYP2D6 (AID 2283107; active means hit-call score of the fitted dose curve at least 0.9, where 1 is the maximum)
# Chain of human CYP2D6, CYP2D6 (gene 1565) (P10635 whole entry, looked up): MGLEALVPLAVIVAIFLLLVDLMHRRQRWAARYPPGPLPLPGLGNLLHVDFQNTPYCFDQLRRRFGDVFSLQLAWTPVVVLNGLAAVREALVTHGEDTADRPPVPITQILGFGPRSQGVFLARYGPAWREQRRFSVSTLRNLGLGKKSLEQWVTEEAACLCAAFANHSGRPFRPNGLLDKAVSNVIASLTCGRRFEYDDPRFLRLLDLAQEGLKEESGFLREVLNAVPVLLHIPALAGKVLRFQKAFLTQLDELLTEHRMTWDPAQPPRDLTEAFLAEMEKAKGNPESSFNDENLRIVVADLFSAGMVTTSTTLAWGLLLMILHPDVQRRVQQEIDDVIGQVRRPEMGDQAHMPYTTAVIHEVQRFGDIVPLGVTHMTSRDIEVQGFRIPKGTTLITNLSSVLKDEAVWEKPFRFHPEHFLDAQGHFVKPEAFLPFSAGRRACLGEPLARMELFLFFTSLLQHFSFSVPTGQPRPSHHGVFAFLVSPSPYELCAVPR
# How it was run: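 Cell-free assay using recombinant enzyme expressed in insect cells, with fluorescence-intensity readout of enzyme activity 1 hour after chemical dosing. Loss of signal versus acetonitrile negative control indicates inhibition. Primary screen ran in duplicate at 10 uM; actives were retested in concentration series.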
# [6] = target: human CYP2B6, CYP2B6 (gene 1555) (UniProt P20813); experiment: NVS_ADME_hCYP2B6: NovaScreen (NVS) CYP450-related Enzyme Activity (ADME) Assay for human CYP2B6 (AID 2283101; active means hit-call score of the fitted dose curve at least 0.9, where 1 is the maximum)
# Chain of human CYP2B6, CYP2B6 (gene 1555) (P20813 whole entry, looked up): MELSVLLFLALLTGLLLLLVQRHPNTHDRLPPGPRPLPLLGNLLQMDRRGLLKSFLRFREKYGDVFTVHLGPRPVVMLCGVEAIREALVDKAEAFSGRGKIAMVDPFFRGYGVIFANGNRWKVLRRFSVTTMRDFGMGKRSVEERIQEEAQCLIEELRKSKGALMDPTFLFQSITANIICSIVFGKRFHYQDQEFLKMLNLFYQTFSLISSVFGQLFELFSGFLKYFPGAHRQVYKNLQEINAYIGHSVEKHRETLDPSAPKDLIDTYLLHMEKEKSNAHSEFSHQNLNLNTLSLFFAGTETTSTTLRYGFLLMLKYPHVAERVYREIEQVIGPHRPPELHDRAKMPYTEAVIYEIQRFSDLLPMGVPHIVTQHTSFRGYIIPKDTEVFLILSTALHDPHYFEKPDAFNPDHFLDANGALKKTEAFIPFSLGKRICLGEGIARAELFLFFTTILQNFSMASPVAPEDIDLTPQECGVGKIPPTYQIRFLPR
# How it was run: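 Fluorescence-based enzyme activity of recombinant human CYP2B6, measured 1 h post-dose against acetonitrile vehicle baseline. Screened at a single concentration of 10 uM in duplicate before concentration-response follow-up.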
# [7] = target: human CYP2C9, CYP2C9 (gene 1559) (UniProt P11712); experiment: NVS_ADME_hCYP2C9: NovaScreen (NVS) CYP450-related Enzyme Activity (ADME) Assay for human CYP2C9 (AID 2283108; active means hit-call score of the fitted dose curve at least 0.9, where 1 is the maximum)
# Chain of human CYP2C9, CYP2C9 (gene 1559) (P11712 whole entry, looked up): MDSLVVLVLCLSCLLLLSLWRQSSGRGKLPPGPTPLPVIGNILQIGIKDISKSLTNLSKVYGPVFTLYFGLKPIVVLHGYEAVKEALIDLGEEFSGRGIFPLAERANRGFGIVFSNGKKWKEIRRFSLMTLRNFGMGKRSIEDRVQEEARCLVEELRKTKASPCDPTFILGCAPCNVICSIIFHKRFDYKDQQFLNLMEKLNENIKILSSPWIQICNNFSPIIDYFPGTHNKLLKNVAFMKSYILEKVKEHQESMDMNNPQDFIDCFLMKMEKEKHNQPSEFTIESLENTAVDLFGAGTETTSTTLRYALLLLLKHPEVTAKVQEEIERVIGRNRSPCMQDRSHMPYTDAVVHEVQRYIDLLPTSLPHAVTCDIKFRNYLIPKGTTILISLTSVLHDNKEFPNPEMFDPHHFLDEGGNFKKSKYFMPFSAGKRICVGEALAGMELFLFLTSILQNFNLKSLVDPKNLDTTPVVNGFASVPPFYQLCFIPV
# How it was run: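 Cell-free assay of recombinant human CYP2C9 produced in Sf9 cells, with enzyme activity read by fluorescence intensity 0.75 h after compound addition. Loss of signal versus an acetonitrile negative control indicates inhibition. Primary screen used 10 uM in duplicate; actives were retested in concentration series.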
# [8] = target: Cytochrome P450 3A4 (Homo sapiens) (UniProt P08684); experiment: NVS_ADME_hCYP3A4: NovaScreen (NVS) CYP450-related Enzyme Activity (ADME) Assay for human CYP3A4 (AID 2283110; active means hit-call score of the fitted dose curve at least 0.9, where 1 is the maximum)
# Chain of Cytochrome P450 3A4 (Homo sapiens) (P08684 whole entry, looked up): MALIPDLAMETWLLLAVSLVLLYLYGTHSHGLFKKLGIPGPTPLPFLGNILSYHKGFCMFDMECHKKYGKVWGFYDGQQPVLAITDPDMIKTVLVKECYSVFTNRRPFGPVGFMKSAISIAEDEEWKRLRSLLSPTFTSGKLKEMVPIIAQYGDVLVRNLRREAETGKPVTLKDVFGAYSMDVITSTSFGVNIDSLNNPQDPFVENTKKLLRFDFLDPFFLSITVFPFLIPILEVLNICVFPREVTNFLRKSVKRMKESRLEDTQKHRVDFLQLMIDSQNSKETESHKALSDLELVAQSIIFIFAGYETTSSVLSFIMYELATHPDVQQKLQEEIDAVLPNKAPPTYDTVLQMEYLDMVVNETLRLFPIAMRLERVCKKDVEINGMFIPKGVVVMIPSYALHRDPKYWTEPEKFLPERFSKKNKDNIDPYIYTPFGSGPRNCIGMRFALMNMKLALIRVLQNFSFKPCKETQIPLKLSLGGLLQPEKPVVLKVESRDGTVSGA
# How it was run: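 Activity is derived from decreased fluorescence intensity relative to acetonitrile, measured 0.33 hour after dosing insect-cell-expressed CYP3A4 in a cell-free format. Screening used 10 uM in duplicate before concentration-response follow-up.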
structure (smiles),measurement,setting,value
CCOCn1c(-c2ccc(Cl)cc2)c(C#N)c(Br)c1C(F)(F)F,AC50,[1],1.35 µM (active)
Nc1c(Oc2ccccc2)cc(O)c2c1C(=O)c1ccccc1C2=O,outcome,[2],inactive
same,AC50,[3],2.22 µM (active)
Cc1ccc2nc3sc(=O)sc3nc2c1,AC50,[2],7.93 µM (active)
same,AC50,[3],5 µM (active)
O=C1C=CC(=O)c2ccccc21,AC50,[2],0.125 µM (active)
same,AC50,[3],5.33 µM (active)
CC(C)=CC1C(C(=O)OCc2cccc(Oc3ccccc3)c2)C1(C)C (centres undefined),AC50,[2],26.3 µM (active)
same,AC50,[3],24.9 µM (active)
CCC(C)(C#N)N=NC(C)(C#N)CC (centres undefined),outcome,[2],inactive
same,outcome,[3],inactive
O=c1nc(O)n(Cl)c(=O)n1Cl,outcome,[4],inactive
CCOC(=O)CCN(SN(C)C(=O)Oc1cccc2c1OC(C)(C)C2)C(C)C,AC50,[2],23.1 µM (active)
same,outcome,[3],inactive
O=C(O)C1(c2ccc3c(c2)OC[C@H](Cc2ccc(-c4ccccc4)cc2)[C@H]3O)CCCC1,AC50,[2],16.7 µM (active)
same,AC50,[3],27.3 µM (active)
Clc1cccc(Cl)c1,outcome,[2],inactive
same,outcome,[3],inactive
Nc1ccc(N)cc1,outcome,[2],inactive
same,outcome,[3],inactive
same,outcome,[5],inactive
Cc1cc(Cl)ccc1N,outcome,[2],inactive
same,outcome,[3],inactive
CC(C)(C)c1ccccc1O,outcome,[2],inactive
same,outcome,[3],inactive
same,outcome,[6],inactive
Cc1cc(C(C)(C)c2ccc(O)c(C)c2)ccc1O,AC50,[2],18.2 µM (active)
same,outcome,[3],inactive
same,AC50,[7],0.942 µM (active)
same,outcome,[8],inactive
O=C(N[C@H]1CN2CCC1CC2)c1ccc2c(c1)OCCO2,outcome,[2],inactive
same,outcome,[3],inactive
CC(C)O.CC(C)O.OCCN(CCO)CCO.OCCN(CCO)CCO.[Ti],outcome,[2],inactive
same,outcome,[3],inactive
O=[N+]([O-])c1cccc2ccccc12,outcome,[2],inactive
same,outcome,[3],inactive
O=C1c2ccccc2C(=O)C1C(=O)C(c1ccccc1)c1ccc(Cl)cc1 (centres undefined),AC50,[4],5.08 µM (active)
COC(=O)Nc1cccc(OC(=O)Nc2cccc(C)c2)c1,outcome,[1],inactive
Cc1ccccc1OP(=O)(Oc1ccccc1C)Oc1ccccc1C,AC50,[2],12.7 µM (active)
same,AC50,[3],9.8 µM (active)
O=c1oc2ccccc2c(O)c1C(CC(O)c1ccc(-c2ccc(Br)cc2)cc1)c1ccccc1 (centres undefined),AC50,[2],26.4 µM (active)
same,AC50,[3],19.1 µM (active)
N#Cc1cccnc1,outcome,[2],inactive
same,outcome,[3],inactive
